Measured values published in PubChem BioAssay AID463173 (ICCB-Longwood Screening Facility, Harvard Medical School, 2010).
Hit rate of the full screen: of about 52,000 compounds, about 1,700 (3.3%) were called active. Cut-off read from the data, not from the text of the source: active = survival mostly below about 52% (no sharp cut-off); inactive = mostly above about 56%. The entries come from a sample that favours actives as a whole.

Tested on: Wild type
Assay: growth inhibition of S. aureus wild type versus tarO mutant, primary screen, teichoic acid synthesis inhibitors, RN4220, OD600 (AID 463173)
Conditions: S. aureus RN4220 wild type/DeltatarO growth, OD600, 18 h, stronger effect = lower value, screened at 18.75 µg/mL (by protocol)

Row | SMILES | survival
1 | CC1=C(C(=O)NCc2cccc(Br)c2)C2(CCCCC2)OC1=O | 82% (inactive)
2 | CCOC(=O)NNC(=O)C1CCC(C)CC1 (stereo unspecified) | 64% (inactive)
3 | Cc1ccc2c(c1)-c1nc(-c3ccc(Cl)cc3)cc(-c3coc4ccccc4c3=O)c1CO2 | 139% (inactive)
4 | CCOc1ccc(NC(=O)c2sc3nc4c(c(-c5ccc(OC)cc5)c3c2N)C(=O)CC(C)(C)C4)cc1 | 69% (inactive)
5 | Cc1ccc(Sc2c(C)nn(C(=O)COc3ccccc3)c2C)cc1 | 9% (active)
6 | CCCCN1C(=O)C(O)(c2c(C)[nH]c3ccccc23)c2cc(Br)ccc21 (stereo unspecified) | 36% (inactive)
7 | COc1ccc(C(CC(=O)Nc2cccc(C)c2C)N2Cc3ccccc3C2=O)cc1 (stereo unspecified) | 68% (inactive)
8 | CC1=C(C(=O)OCC2CCCCC2)C(c2ccc(Cl)cc2Cl)CC(=O)N1 (stereo unspecified) | 82% (inactive)
9 | COc1cc(OC)c(NC(=O)c2c(C)oc3nc(C)nc(N4CCOCC4)c23)cc1Cl | 81% (inactive)
10 | Cc1cc(C)c(S(=O)(=O)N2CCN(Cc3ccc4c(c3)OCO4)CC2)cc1C | 9% (active)
11 | CCc1ccccc1NC(=O)C(C)n1c(=O)cc(C)c2c(C)nn(-c3ccccc3)c21 (stereo unspecified) | 72% (inactive)
12 | COc1ccccc1N1CCN(C(=O)C2CCN(S(=O)(=O)Cc3ccccc3)CC2)CC1 | 84% (inactive)
13 | O=C(c1ccc2c(Cl)c3c(nc2c1)CCCC3)N1CCN(c2ccccc2)CC1 | 0% (active)
14 | Cc1ccn2c(Nc3ccc4c(c3)OCCO4)c(-c3ccc(C)o3)nc2c1 | 75% (inactive)
15 | CCOC(=O)N1c2ccccc2Sc2ccccc21 | 95% (inactive)
16 | CC1CCN(C(=O)CS(=O)(=O)Cc2ccccc2)CC1 | 102% (inactive)
17 | CCN(CC)CCN(C(=O)c1ccco1)c1nc2ccc(Cl)cc2s1 | 87% (inactive)
18 | CN1C(=O)Cc2cc(S(=O)(=O)CCC(=O)N3CCN(c4cccc(Cl)c4)CC3)ccc21 | 83% (inactive)
19 | COC(=O)c1ccccc1NC(=O)c1nc(-c2ccc(C)cc2)n2c1CCCCC2 | 86% (inactive)
20 | CCn1c(C(=O)NCc2ccc(OC)cc2)cc2sc(Cl)cc21 | 37% (inactive)
21 | O=c1c2ccccc2nc(N2CCN(c3cccc(Cl)c3)CC2)n1-c1ccccc1 | 81% (inactive)
22 | O=C(CSc1nc(-c2ccc(F)cc2)cc(C(F)(F)F)n1)NCCc1ccccc1 | 89% (inactive)
23 | Cc1ccc(NC(=O)c2c(C)oc3ncn(CC(C)C)c(=O)c23)nc1 | 129% (inactive)

Row | SMILES | survival
24 | CCc1ccc(CNC(=O)c2ccc3c(c2)nc2n3CCC(C)C2)cc1 (stereo unspecified) | 127% (inactive)
25 | COc1ccc(NC(=O)c2c(NC(=O)COc3ccccc3)sc3c2CCC(C(C)(C)C)C3)cc1 (stereo unspecified) | 77% (inactive)
26 | COc1ccccc1-c1cc2nc(C)c(CCC(=O)NCc3cccc(Cl)c3)c(C)n2n1 | 112% (inactive)
27 | CCCn1cnc2cc(NC(=O)c3cc(OC)c(OC)c(OC)c3)ccc21 | 76% (inactive)
28 | O=c1cc(O)c2ccccc2[nH]1 | 135% (inactive)
29 | CC1Oc2ccccc2N(CC(=O)NCc2ccccc2)C1=O (stereo unspecified) | 105% (inactive)
30 | COc1ccc(-c2cc(NCc3ccc(F)cc3)n3cnnc3n2)cc1 | 72% (inactive)
31 | O=C1OC(c2ccccc2)=C/C1=C/N1CCOCC1 | 116% (inactive)
32 | COc1ccc2c(c1)c1c(c(=O)n(Cc3ccccc3)c(=O)n1CC(=O)Nc1ccc(C)cc1C)n2C | -4% (active)
33 | COc1cccc(-c2nnc3sc(CN4CCCCC4)cn23)c1 | 68% (inactive)
34 | COc1cccc(Nc2sc(C(=O)c3ccc(Cl)cc3)c(N)c2C(=O)NCCc2ccc(OC)c(OC)c2)c1 | 75% (inactive)
35 | CCCCNC(=O)CN1C(=O)CSc2ccc(S(=O)(=O)N3CCC(C)CC3)cc21 | 92% (inactive)
36 | O=C(CSc1c2c(nc3cc(Cl)ccc13)CCCC2)N1CCN(c2ccccc2F)CC1 | 69% (inactive)
37 | O=C(NC1CC(=O)N(c2ccccc2)C1)c1ccc(S(=O)(=O)N2CCCC2)cc1 (stereo unspecified) | 133% (inactive)
38 | Cc1cc(C)cc(NC(=O)NCC2CCN(Cc3cc(C)ccc3C)CC2)c1 | 83% (inactive)
39 | CNC(=O)N(O)C1N(c2ccccc2)C(=S)SC1(C)C (stereo unspecified) | 109% (inactive)
40 | CCC(=O)C1=C(c2ccc(OC)c(OC)c2)N(C(=O)CC)n2c(nnc2-c2ccc(C)cc2)S1 | 74% (inactive)
41 | Cc1ccc2c(c1)sc1nc(=O)n(-c3cccc(Cl)c3)c(=O)n12 | 70% (inactive)
42 | Cc1ccc(CN2CCCn3nc(C(=O)NC(C)C)cc3C2=O)cc1 | -2% (active)
43 | Cc1ccccc1Nc1c(-c2ccc(O)cc2)nc2c(C)cccn12 | 68% (inactive)
44 | Cc1cccc(CNC(=O)c2ccc3c(c2)N(C)C(=O)C2CCCCN32)c1 (stereo unspecified) | -3% (active)
45 | COCCn1c(SCC(=O)c2c[nH]c3ccccc23)nc2cc(C(=O)NCC(C)C)ccc2c1=O | 73% (inactive)
46 | Cc1cccc2nc(-c3ccccn3)c(Nc3ccc(F)cc3)n12 | 4% (active)

Row | SMILES | survival
47 | COc1ccc(C2C(=O)N(C3CCCCC3)CC(=O)N2C2CCCCC2)cc1 (stereo unspecified) | 76% (inactive)
48 | CCCCNC(=O)c1ccc(-c2nc(CS(=O)(=O)c3ccc(C)cc3)c(C)o2)cc1 | 83% (inactive)
49 | O=C(c1cccn1-c1nnc(N2CCCCC2)s1)N1CCN(c2ccccc2)CC1 | -3% (active)
50 | Cc1cccc(-n2c(=O)c3c4c(sc3n3cnnc23)CCCC4)c1 | 72% (inactive)
51 | Cc1c(C(=O)Nc2ccc(F)c(Cl)c2)oc2ccc(S(=O)(=O)N(C)C3CCCCC3)cc12 | 99% (inactive)
52 | Cc1ccc(C)c(NC(=O)Cn2ncc3c([nH]c4ccccc43)c2=O)c1 | 45% (inactive)
53 | Cc1ccc2oc(=O)n(CCCOc3ccccc3Cl)c2c1 | -10% (active)
54 | CCOC(=O)c1c(NC(=O)c2ccccc2OCC)sc2c1CCC(CC)C2 (stereo unspecified) | -1% (active)
55 | COc1ccc(-c2c3c(=O)n(C)c(=O)n(C)c3c3n2-c2ccccc2NC3c2ccc(OC)cc2)cc1 (stereo unspecified) | 8% (active)
56 | Cc1nc2nc(SCC(=O)NCc3ccccc3)nn2c(C)c1Cc1ccccc1Cl | 128% (inactive)
57 | CCC(=O)N1CCc2cc(S(=O)(=O)NC(Cc3ccccc3)C(=O)NCc3ccc(F)cc3)ccc21 (stereo unspecified) | 83% (inactive)
58 | CCOC(=O)c1c(NC(=O)c2cc3nc(-c4ccccc4)cc(C(F)(F)F)n3n2)sc2c1CCC(C)C2 (stereo unspecified) | 65% (inactive)
59 | COc1ccc(-c2cc(C(=O)Oc3ccc(C)c(C)c3)c3ccccc3n2)cc1 | 30% (inactive)
60 | c1ccc(-n2nnnc2N2CCCC2)cc1 | 102% (inactive)
61 | CCOc1ccc(NS(=O)(=O)c2ccc3[nH]cc(C(=O)NCc4ccccc4)c(=O)c3c2)cc1 | 74% (inactive)
62 | CCc1cccc(NC(c2ccccc2)c2nnc(-c3ccccc3F)o2)c1 (stereo unspecified) | 1% (active)
63 | CCc1ccc(-c2nc(CN3CCCC(C(=O)NCc4ccc(C)cc4)C3)c(C)o2)cc1 (stereo unspecified) | 88% (inactive)
64 | CCOC(=O)C1CCN(C(=O)Cn2ncc3c4ccccc4n(Cc4ccc(F)cc4)c3c2=O)CC1 | 80% (inactive)
65 | O=C(Nc1cccc(C(F)(F)F)c1)c1ccc2snnc2c1 | 118% (inactive)
66 | CCn1nnc2cc(C(=O)Nc3ccc(C)c(Cl)c3)ccc21 | 53% (inactive)
67 | CCN1CCN(c2cc(C)c3cc(NC(=O)c4ccc(OC)c(OC)c4)ccc3n2)CC1 | 65% (inactive)
68 | CC(C)c1ccc(NC(c2nnc(-c3ccccc3)o2)c2ccc(F)cc2Cl)cc1 (stereo unspecified) | 69% (inactive)
69 | CCC(C(=O)Nc1cc(F)ccc1F)n1nc(-c2cc(C)ccc2C)ccc1=O (stereo unspecified) | 75% (inactive)

Row | SMILES | survival
70 | Cc1ccc(Nc2sc(C(=O)c3ccccc3)c(N)c2C(=O)NC(C)C)cc1 | 78% (inactive)
71 | COC(=O)C1=C(C)N(C(C)C)C(=O)C1(NC(=O)c1ccc(C(C)(C)C)cc1)C(F)(F)F (stereo unspecified) | 65% (inactive)
72 | COCCCNc1ncnc2c1cnn2-c1ccc(F)cc1 | 82% (inactive)
73 | O=C(Nc1cccc(C(F)(F)F)c1)c1cc(-c2ccc(Cl)s2)nc2ccccc12 | 100% (inactive)
74 | COc1cccc(-n2c(SCC(=O)c3ccc(Cl)cc3)nc3c([nH]c4ccccc43)c2=O)c1 | 45% (inactive)
75 | CCc1ccccc1N1CC(c2nc3ccccc3n2Cc2cccc(C)c2)CC1=O (stereo unspecified) | 66% (inactive)
76 | CCc1c(C)nc(SCc2nc(-c3ccccc3)no2)[nH]c1=O | 118% (inactive)
77 | CS(=O)(=O)N(CC(=O)N1CCCC1)c1cccc(Cl)c1Cl | 97% (inactive)
78 | Cc1ccccc1-c1nc(CS(=O)CC(=O)N2CCN(c3cc(Cl)ccc3C)CC2)c(C)o1 (stereo unspecified) | 10% (active)
79 | CCOCCc1nn2c(=O)cc(COC(=O)c3ccc(NC(=O)c4ccc(F)cc4)cc3)nc2s1 | 0% (active)
80 | Cc1cccc(C(=O)NCC(c2ccc3c(c2)OCO3)N2CCN(c3ccccc3F)CC2)c1 (stereo unspecified) | 70% (inactive)
81 | CCS(=O)(=O)c1nnnn1-c1ccccc1 | 1% (active)
82 | O=C(NCc1ccccc1)C(=O)NCC(c1ccco1)S(=O)(=O)c1cccs1 (stereo unspecified) | 70% (inactive)
83 | CCOc1cc(-c2nc(-c3ccc(-c4ccc(C)cc4)nc3OC)no2)cc(OCC)c1OCC | 56% (inactive)
84 | Cc1nc2c(-c3ccccc3)c(C)[nH]n2c(=O)c1Cc1ccc(Br)cc1 | -5% (active)
85 | CCCCCn1c(CNC(=O)c2ccccc2)nc2ccccc21 | 89% (inactive)
86 | CCOCCc1nn2c(=O)cc(COC(=O)c3ccc(NC(=O)c4cccs4)cc3)nc2s1 | 118% (inactive)
87 | CC(C)c1ccc(S(=O)(=O)c2nnn3c2nc(N2CCCC2)c2sccc23)cc1 | 89% (inactive)
88 | CCCOc1ccc(C2C(=O)N(C3CCCCCC3)CC(=O)N2Cc2ccccc2OC)cc1OC (stereo unspecified) | 87% (inactive)
89 | Cc1ccc(C(=O)COC(=O)CCC(=O)Nc2ccc(Oc3ccccc3)cc2)cc1 | 90% (inactive)
90 | O=C(Nc1cccc(Cl)c1)c1cc(-c2ccc3c(c2)OCCO3)on1 | 122% (inactive)
91 | CC(C(=O)Nc1ccc(OC(F)(F)F)cc1)N1Cc2ccccc2C1=O (stereo unspecified) | -3% (active)
